compound: OC1CN(Cc2sccc12)C(=O)CCl; experiment: log2 ratio of Biotin-Ahx-Ub-VS probe labelling (compound/DMSO); higher = less target engagement, active = hit call of the paper (q ≤ 0.05, log2 ratio ≤ -1); settings: compound concentration: 50uM; treatment time: 3 h
Protocol: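 Round 2 competitive ABPP in HEK293T lysate. Purified HTC-D2B compounds were tested at 50 and 200 µM for 3 h, followed by Biotin-Ahx-Ub-VS enrichment and diaPASEF LC-MS/MS. Values are the average log2 ratio (compound/DMSO) from an unpaired t-test (n=3 treated, n=26 DMSO).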

UniProt O75317, sequence (O75317 whole entry): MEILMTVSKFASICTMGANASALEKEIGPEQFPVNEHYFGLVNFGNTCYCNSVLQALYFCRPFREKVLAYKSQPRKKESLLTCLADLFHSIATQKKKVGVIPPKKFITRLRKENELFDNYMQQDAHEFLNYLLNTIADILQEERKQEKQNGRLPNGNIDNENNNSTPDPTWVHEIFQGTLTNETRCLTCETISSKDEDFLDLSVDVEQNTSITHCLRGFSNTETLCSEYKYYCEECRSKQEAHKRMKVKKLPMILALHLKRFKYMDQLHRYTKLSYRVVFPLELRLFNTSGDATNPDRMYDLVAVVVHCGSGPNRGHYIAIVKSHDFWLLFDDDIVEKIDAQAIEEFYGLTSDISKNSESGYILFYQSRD
UniProt P09936, sequence (P09936 whole entry, looked up): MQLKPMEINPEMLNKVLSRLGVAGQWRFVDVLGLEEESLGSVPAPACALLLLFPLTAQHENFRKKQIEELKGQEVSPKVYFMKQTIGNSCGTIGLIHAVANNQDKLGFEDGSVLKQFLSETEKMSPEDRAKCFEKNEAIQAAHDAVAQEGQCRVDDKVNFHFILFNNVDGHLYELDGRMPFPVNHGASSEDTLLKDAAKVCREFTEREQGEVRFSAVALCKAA
UniProt Q86UV5, sequence (Q86UV5 whole entry): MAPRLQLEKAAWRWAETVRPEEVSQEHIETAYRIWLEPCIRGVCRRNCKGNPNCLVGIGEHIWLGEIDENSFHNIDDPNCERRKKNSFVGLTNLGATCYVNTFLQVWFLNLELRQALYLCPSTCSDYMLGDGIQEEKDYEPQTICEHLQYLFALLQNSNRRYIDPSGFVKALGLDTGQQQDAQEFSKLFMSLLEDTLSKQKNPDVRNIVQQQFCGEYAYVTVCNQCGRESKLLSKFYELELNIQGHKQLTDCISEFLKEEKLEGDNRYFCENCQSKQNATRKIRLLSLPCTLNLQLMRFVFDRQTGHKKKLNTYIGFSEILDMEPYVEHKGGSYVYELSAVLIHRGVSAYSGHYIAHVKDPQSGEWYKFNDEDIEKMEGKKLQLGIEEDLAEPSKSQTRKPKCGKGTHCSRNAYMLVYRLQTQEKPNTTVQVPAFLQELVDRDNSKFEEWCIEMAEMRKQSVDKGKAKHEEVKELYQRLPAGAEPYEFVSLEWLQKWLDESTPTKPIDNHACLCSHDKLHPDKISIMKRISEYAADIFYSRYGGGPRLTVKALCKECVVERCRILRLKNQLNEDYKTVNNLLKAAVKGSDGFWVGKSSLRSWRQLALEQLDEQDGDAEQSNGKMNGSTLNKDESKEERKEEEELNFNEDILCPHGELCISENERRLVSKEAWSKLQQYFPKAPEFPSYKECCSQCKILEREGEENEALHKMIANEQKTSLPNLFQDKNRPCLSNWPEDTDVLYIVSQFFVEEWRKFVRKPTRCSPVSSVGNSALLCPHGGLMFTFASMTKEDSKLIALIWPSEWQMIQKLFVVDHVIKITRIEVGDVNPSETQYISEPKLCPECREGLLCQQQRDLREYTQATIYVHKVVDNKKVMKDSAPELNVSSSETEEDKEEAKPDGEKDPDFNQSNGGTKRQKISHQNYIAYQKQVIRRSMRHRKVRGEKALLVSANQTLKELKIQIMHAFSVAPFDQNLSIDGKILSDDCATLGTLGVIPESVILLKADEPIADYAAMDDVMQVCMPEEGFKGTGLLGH
UniProt Q9P2H5, sequence (Q9P2H5 whole entry): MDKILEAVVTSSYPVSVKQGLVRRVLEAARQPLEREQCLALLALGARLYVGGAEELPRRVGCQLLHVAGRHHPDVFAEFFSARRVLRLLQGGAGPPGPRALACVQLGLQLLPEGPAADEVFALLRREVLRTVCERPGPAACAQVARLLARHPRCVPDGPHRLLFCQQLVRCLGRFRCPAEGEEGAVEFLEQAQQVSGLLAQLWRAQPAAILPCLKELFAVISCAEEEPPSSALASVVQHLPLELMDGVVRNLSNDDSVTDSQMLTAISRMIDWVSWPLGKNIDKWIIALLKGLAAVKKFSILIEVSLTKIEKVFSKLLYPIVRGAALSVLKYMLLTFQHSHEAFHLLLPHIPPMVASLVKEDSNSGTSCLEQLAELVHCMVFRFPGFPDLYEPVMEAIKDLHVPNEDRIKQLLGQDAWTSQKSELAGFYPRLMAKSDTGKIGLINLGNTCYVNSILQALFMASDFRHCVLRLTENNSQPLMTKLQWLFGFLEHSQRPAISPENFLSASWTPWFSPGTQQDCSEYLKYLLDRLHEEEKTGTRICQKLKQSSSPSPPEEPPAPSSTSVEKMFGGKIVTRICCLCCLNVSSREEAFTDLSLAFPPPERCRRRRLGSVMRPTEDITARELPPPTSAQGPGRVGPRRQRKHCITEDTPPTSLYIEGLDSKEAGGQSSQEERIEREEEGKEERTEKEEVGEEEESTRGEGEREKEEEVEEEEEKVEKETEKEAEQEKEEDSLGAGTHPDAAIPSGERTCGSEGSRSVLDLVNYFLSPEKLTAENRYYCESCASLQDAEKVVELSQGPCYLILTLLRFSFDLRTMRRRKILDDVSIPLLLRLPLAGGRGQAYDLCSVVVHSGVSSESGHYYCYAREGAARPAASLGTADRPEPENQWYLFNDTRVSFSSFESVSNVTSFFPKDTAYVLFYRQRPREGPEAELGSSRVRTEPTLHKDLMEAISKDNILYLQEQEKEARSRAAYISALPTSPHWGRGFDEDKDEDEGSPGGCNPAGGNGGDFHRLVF
UniProt P51784, sequence (P51784 whole entry): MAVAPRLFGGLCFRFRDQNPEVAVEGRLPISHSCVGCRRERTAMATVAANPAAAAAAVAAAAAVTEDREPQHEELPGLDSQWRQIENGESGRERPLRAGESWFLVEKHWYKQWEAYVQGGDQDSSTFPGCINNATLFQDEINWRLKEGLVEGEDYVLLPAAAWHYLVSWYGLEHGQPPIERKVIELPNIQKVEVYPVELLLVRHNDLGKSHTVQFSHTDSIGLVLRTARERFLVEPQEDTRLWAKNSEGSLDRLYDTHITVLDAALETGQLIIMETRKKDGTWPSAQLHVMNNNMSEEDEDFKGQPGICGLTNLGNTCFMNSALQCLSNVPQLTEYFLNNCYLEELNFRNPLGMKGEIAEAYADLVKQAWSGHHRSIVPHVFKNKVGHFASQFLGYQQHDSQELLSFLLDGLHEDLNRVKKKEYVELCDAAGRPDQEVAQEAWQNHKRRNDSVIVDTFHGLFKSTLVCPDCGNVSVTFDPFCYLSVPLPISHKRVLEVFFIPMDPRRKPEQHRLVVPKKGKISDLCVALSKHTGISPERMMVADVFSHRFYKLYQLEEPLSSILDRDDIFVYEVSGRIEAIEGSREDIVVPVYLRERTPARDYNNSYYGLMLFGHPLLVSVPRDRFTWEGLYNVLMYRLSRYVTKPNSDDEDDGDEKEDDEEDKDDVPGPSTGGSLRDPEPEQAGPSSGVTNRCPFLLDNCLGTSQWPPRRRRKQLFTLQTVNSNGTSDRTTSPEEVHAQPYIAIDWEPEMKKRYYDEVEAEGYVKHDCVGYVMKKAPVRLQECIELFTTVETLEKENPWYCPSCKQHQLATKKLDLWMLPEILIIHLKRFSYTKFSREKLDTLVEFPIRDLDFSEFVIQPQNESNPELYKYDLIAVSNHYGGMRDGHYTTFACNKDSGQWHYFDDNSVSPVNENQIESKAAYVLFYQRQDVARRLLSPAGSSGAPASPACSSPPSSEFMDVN
UniProt Q8N6M0, sequence (Q8N6M0 whole entry): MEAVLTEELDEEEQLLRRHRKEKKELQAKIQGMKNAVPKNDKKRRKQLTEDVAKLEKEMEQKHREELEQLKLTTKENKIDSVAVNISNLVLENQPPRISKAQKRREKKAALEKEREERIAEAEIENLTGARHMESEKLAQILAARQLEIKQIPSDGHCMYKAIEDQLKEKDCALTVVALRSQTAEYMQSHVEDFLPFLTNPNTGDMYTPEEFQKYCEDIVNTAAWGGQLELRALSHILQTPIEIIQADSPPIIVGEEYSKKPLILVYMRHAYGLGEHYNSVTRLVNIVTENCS
UniProt O00487, sequence (O00487 whole entry): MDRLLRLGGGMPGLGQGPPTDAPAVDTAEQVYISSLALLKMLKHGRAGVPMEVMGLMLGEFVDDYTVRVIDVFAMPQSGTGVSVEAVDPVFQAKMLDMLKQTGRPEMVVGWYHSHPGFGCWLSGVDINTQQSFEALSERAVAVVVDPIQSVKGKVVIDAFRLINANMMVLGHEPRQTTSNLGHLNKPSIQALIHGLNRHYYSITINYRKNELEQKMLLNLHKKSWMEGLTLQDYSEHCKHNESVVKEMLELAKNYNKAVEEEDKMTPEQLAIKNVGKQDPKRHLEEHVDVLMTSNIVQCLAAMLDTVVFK
UniProt P51665, sequence (P51665 whole entry): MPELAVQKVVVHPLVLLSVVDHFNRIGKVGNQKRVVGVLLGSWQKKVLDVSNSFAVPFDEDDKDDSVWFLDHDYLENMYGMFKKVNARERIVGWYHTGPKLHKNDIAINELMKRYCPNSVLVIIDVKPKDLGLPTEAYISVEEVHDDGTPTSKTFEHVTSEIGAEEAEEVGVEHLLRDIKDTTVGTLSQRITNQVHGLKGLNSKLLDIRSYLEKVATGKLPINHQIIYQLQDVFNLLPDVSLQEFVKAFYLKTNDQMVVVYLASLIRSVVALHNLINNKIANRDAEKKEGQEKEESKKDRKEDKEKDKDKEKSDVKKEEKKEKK
UniProt Q9NUU6, sequence (Q9NUU6 whole entry): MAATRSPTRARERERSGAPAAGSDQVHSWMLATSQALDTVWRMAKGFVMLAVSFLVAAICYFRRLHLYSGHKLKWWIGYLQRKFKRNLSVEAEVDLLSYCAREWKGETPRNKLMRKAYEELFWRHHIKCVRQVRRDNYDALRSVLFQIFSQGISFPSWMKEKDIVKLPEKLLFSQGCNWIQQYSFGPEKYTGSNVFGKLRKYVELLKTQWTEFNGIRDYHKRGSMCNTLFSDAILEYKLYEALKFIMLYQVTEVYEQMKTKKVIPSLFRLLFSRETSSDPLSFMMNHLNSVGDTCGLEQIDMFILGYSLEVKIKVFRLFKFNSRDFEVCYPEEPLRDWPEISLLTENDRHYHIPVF

log2 ratio of Biotin-Ahx-Ub-VS probe labelling, inactive:
UCHL1 (UniProt P09936) -0.248
OTUD6B (UniProt Q8N6M0) -0.139
USP12 (UniProt O75317) -0.0752
USP5 (UniProt P45974) 0.084
PRPF8 (UniProt Q6P2Q9) 0.0584
USP14 (UniProt P54578) -0.385
MINDY4 (UniProt Q4G0A6) 0.0365
EIF3H (UniProt O15372) -0.189
PSMD7 (UniProt P51665) -0.579
UCHL3 (UniProt P15374) -0.332
UniProt P51784 0.0374
USP48 (UniProt Q86UV5) -0.157
ATXN3 (UniProt P54252) -0.216
USP19 (UniProt O94966) -0.389
UniProt Q9P2H5 -0.029
FAM105A (UniProt Q9NUU6) -0.0183
USP28 (UniProt Q96RU2) -0.0634
USP8 (UniProt P40818) -0.266
USP16 (UniProt Q9Y5T5) -0.903
UniProt O00487 0.0337

same assay, conditions: compound concentration: 200uM; treatment time: 3 h

log2 ratio of Biotin-Ahx-Ub-VS probe labelling, inactive:
UCHL1 (UniProt P09936) -0.0486
OTUD6B (UniProt Q8N6M0) -0.239
USP12 (UniProt O75317) -0.294
USP5 (UniProt P45974) 0.198
PRPF8 (UniProt Q6P2Q9) 0.0922
USP14 (UniProt P54578) -0.604
MINDY4 (UniProt Q4G0A6) 0.686
EIF3H (UniProt O15372) -0.0524
PSMD7 (UniProt P51665) 0.371
UCHL3 (UniProt P15374) -0.337
UniProt P51784 -0.0603
USP48 (UniProt Q86UV5) -0.225
ATXN3 (UniProt P54252) -0.0796
USP19 (UniProt O94966) -0.703
UniProt Q9P2H5 -0.0467
FAM105A (UniProt Q9NUU6) 0.114
USP28 (UniProt Q96RU2) -0.321
USP8 (UniProt P40818) -0.144
USP16 (UniProt Q9Y5T5) -0.0352
UniProt O00487 -0.128
